Of roughly 7,900 targets only a part is listed; those with a hit were picked by preference. About 0.6% of all pairs of compound and target were hits.
compound: C1=CC2=NC=CN=C2C=C1/C=C/3\C(=O)NC(=O)S3; test: log2 fold change, soluble protein after heating vs DMSO (PISA); higher = thermal stabilisation; K562 cells, 10 uM, 30 min; active = over 0.2 and 3.5 SD of the protein, either way, in both replicates (recomputed)
How it was run: (§1)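 K562 cells at 2×10^6 cells/mL were given 10 μM compound for 30 min. Aliquots then went through 3 min of heating across 48°C-58°C, were pooled, and were extracted in PBS with 0.5% NP-40 at 4°C, and the supernatant after 21,000xg for 90 min was quantified by TMTpro 16plex LC-MS/MS with channel sums equalised. Thermal stability relative to control samples, from duplicates, is given as log2 fold change.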

UniProt P49189, sequence (P49189 whole entry, looked up): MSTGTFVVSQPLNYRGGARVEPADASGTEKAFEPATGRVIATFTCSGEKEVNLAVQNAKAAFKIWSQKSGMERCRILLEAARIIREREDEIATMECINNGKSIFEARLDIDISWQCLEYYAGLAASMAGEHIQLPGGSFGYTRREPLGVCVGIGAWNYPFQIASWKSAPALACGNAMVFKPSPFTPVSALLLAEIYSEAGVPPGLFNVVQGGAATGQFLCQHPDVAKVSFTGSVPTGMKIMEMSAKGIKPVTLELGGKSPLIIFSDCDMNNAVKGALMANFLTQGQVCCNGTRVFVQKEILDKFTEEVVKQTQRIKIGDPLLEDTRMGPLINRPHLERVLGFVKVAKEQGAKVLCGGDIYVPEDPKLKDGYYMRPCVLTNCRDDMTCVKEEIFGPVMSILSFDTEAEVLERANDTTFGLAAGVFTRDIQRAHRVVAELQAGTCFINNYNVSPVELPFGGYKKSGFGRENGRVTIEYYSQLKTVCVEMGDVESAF
UniProt Q9Y679, sequence (Q9Y679 whole entry, looked up): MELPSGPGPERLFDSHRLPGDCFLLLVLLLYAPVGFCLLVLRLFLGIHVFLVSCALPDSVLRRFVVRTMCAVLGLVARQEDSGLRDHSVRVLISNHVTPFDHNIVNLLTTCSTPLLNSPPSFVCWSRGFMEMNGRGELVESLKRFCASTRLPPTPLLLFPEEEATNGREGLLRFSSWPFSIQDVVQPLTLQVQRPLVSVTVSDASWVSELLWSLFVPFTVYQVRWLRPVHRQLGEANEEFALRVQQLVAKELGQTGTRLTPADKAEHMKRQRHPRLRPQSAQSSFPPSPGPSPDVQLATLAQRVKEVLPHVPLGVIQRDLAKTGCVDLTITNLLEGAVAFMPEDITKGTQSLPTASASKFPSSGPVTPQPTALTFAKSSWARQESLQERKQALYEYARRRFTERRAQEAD
UniProt O60566, sequence (O60566 whole entry, looked up): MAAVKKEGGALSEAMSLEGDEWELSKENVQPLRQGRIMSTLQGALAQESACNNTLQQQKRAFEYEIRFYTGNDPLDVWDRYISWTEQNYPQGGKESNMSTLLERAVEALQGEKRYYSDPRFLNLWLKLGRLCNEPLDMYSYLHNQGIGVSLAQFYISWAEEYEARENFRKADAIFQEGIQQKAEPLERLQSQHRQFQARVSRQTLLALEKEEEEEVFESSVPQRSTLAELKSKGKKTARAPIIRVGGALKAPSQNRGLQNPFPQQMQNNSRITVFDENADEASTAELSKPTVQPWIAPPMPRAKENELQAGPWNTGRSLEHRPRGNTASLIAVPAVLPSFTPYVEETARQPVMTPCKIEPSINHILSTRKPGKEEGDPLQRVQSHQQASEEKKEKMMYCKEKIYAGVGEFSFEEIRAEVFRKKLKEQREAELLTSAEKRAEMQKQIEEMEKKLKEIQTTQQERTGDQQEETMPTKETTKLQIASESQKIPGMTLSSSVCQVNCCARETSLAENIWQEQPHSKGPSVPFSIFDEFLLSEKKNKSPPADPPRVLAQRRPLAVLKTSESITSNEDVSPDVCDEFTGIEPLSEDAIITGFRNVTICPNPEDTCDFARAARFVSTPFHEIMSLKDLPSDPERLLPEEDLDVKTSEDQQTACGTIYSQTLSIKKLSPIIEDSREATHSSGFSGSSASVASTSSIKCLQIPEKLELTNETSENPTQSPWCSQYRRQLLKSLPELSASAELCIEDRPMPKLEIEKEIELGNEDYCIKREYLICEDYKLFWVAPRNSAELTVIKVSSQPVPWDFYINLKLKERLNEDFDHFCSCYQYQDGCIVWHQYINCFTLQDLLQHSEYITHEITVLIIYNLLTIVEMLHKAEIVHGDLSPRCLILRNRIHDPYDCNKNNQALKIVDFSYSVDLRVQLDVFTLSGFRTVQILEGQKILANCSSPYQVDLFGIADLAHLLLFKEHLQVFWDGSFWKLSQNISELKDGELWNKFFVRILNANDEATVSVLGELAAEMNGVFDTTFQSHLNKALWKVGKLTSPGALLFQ
UniProt Q02252, sequence (Q02252 whole entry, looked up): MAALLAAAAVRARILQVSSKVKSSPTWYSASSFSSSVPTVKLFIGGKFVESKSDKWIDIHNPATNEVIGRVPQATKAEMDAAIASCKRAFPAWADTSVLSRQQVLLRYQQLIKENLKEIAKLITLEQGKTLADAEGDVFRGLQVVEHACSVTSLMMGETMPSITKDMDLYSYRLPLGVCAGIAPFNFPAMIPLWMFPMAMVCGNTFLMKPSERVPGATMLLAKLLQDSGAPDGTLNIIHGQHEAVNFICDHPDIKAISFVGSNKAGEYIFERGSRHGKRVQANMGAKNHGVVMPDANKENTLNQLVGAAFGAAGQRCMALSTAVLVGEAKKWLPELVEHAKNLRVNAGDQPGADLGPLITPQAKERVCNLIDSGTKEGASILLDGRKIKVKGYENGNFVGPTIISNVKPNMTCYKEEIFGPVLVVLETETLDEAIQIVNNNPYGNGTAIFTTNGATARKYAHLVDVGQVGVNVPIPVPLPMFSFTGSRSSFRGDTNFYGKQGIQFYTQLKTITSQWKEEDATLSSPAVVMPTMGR
UniProt Q99758, sequence (Q99758 whole entry, looked up): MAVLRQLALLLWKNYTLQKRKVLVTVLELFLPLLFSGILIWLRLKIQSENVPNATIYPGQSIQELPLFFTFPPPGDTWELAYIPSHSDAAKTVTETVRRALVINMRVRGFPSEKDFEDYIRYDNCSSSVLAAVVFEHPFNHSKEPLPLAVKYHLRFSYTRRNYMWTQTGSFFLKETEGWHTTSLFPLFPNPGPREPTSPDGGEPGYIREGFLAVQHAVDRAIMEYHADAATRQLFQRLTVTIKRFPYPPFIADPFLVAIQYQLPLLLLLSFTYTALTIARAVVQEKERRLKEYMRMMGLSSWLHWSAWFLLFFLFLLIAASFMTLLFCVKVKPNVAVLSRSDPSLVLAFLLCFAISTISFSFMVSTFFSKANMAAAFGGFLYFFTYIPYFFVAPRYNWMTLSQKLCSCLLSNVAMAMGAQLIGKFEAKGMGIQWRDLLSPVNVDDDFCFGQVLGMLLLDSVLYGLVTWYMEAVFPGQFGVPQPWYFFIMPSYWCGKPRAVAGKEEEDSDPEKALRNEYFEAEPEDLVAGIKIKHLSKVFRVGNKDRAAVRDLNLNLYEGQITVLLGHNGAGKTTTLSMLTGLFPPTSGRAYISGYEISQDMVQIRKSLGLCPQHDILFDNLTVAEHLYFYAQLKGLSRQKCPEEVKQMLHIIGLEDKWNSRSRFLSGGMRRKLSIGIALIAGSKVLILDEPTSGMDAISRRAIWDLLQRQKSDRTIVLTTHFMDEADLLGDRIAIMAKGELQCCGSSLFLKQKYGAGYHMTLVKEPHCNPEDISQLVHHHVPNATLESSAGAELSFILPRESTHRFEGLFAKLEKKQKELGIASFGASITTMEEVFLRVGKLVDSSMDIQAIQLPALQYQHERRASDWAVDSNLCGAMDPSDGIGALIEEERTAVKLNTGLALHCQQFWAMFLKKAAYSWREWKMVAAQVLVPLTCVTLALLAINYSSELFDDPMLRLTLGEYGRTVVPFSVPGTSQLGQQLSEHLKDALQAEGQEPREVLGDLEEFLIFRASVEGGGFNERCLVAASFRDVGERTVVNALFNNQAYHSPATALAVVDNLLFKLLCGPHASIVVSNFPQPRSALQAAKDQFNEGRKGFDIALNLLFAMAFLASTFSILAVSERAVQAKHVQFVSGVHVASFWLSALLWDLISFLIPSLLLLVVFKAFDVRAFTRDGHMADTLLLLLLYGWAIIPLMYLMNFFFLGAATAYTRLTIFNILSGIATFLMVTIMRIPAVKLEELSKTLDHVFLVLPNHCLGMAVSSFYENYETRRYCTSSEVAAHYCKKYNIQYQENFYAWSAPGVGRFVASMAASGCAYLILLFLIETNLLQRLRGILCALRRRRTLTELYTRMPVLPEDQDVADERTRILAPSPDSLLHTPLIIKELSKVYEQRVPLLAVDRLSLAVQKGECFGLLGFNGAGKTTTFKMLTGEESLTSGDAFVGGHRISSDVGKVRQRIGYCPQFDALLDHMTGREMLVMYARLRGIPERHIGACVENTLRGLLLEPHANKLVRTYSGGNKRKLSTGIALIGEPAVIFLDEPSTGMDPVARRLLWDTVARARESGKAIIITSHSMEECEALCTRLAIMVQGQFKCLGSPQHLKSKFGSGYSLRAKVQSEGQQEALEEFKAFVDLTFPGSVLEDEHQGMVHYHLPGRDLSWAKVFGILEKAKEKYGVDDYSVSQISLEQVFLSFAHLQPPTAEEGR
UniProt Q9Y2Y0, sequence (Q9Y2Y0 whole entry, looked up): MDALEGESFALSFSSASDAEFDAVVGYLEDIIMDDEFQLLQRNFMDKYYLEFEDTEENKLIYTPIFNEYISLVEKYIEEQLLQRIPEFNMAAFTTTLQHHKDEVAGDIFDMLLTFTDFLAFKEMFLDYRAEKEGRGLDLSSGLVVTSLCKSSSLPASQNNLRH
UniProt Q92685, sequence (Q92685 whole entry, looked up): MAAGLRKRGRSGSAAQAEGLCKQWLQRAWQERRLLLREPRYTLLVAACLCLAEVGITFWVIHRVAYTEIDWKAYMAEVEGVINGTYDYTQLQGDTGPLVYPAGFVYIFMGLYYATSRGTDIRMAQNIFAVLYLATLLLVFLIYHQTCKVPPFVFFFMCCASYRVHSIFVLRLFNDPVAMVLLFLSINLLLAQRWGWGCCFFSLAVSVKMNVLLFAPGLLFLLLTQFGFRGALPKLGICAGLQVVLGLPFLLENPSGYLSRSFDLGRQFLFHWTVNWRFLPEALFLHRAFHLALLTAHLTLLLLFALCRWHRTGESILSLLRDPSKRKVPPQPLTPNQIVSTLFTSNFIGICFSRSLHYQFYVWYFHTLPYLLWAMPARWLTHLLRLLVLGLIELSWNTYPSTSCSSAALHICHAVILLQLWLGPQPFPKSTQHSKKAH
UniProt P56211, sequence (P56211 whole entry, looked up): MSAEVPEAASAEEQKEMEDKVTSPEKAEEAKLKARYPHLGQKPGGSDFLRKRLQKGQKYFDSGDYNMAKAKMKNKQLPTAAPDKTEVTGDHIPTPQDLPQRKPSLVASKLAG

log2 fold change, inactive:
ATP6V0A1 isoform 3 (UniProt Q93050) -0.008, ADPRHL2 (UniProt Q9NX46) 0.006, BUB1B isoform 3 (UniProt O60566) 0.052, ATP2A3 isoform 2 (UniProt Q93084) 0.014, ACIN1 (UniProt Q9UKV3) 0.007, AIP (UniProt O00170) 0.048, ATP1B3 (UniProt P54709) 0.023, ALDH9A1 (UniProt P49189) 0.013, ATP6V1C1 (UniProt P21283) 0.046, APPL1 (UniProt Q9UKG1) 0.016, AKAP8L (UniProt Q9ULX6) -0.058, ATP23 (UniProt Q9Y6H3) 0.027, ASNS (UniProt P08243) -0.011, ACTR1B (UniProt P42025) 0.002, ARPP19 (UniProt P56211) 0.041, ARHGAP1 (UniProt Q07960) 0.021, AGPAT3 isoform 3 (UniProt Q9NRZ7) 0.12, ATP13A2 (UniProt Q9NQ11) 0.099, ALDH6A1 (UniProt Q02252) -0.043, ATR (UniProt Q13535) 0.02, ARL2BP (UniProt Q9Y2Y0) 0.104, AUP1 (UniProt Q9Y679) 0.055, ADD1 isoform 3 (UniProt P35611) 0.004, BOP1 (UniProt Q14137) 0.041, ATP9B (UniProt O43861) -0.045, ABCC5 (UniProt O15440) -0.048, BST2 (UniProt Q10589) 0.024, AKT2 (UniProt P31751) -0.023, ABCA3 (UniProt Q99758) -0.056, ALG3 (UniProt Q92685) -0.002, BCCIP isoform 2 (UniProt Q9P287) 0.003, ABHD16A (UniProt O95870) -0.094, AKAP8 (UniProt O43823) -0.004, ARGLU1 (UniProt Q9NWB6) 0.014, ARFGAP1 (UniProt Q8N6T3) -0.018, AAR2 (UniProt Q9Y312) 0.049

compound: C1=CC=C(C=C1)C2=NC(=C(N2)C3=CC=NC=C3)C4=CC(=C(C=C4)Cl)O; test: as above
How it was run: as §1

log2 fold change, inactive:
ATP6V0A1 isoform 3 (UniProt Q93050) -0.232, ADPRHL2 (UniProt Q9NX46) 0.019, BUB1B isoform 3 (UniProt O60566) 0.037, ATP2A3 isoform 2 (UniProt Q93084) -0.003, ACIN1 (UniProt Q9UKV3) 0, AIP (UniProt O00170) -0.01, ATP1B3 (UniProt P54709) 0.057, ALDH9A1 (UniProt P49189) -0.103, ATP6V1C1 (UniProt P21283) -0.244, APPL1 (UniProt Q9UKG1) 0.038, AKAP8L (UniProt Q9ULX6) -0.054, ATP23 (UniProt Q9Y6H3) 0.009, ASNS (UniProt P08243) 0.034, ACTR1B (UniProt P42025) -0.037, ARPP19 (UniProt P56211) 0.026, ARHGAP1 (UniProt Q07960) 0.021, AGPAT3 isoform 3 (UniProt Q9NRZ7) 0.04, ATP13A2 (UniProt Q9NQ11) 0.01, ALDH6A1 (UniProt Q02252) 0.038, ATR (UniProt Q13535) -0.017, ARL2BP (UniProt Q9Y2Y0) 0.037, AUP1 (UniProt Q9Y679) 0.078, ADD1 isoform 3 (UniProt P35611) -0.08, BOP1 (UniProt Q14137) -0.153, ATP9B (UniProt O43861) 0.033, ABCC5 (UniProt O15440) -0.014, BST2 (UniProt Q10589) -0.062, AKT2 (UniProt P31751) 0.019, ABCA3 (UniProt Q99758) 0.01, ALG3 (UniProt Q92685) 0.022, BCCIP isoform 2 (UniProt Q9P287) 0.012, ABHD16A (UniProt O95870) 0.036, AKAP8 (UniProt O43823) -0.039, ARGLU1 (UniProt Q9NWB6) -0.125, ARFGAP1 (UniProt Q8N6T3) -0.069, AAR2 (UniProt Q9Y312) -0.003
